log2 fold change data for 15 targets are collected here from the supplement of paper PMC10849652.

About 8,800 targets were measured; listed, in parts, are those with a hit and a random draw of the rest. About 0.5% of all pairs of compound and target were hits. Values without a mark were called inactive.

What all share (test): log2 fold change, soluble protein after heating vs DMSO (PISA); higher = thermal stabilisation; K562 lysate, 10 uM; active = over 0.2 and 3.5 SD of the protein, either way, in both replicates (recomputed)
Compound in one test: CN1CC[C@H](c2c(O)cc(O)c3c(=O)cc(-c4ccccc4Cl)oc23)[C@H](O)C1 [alvocidib]
In short, it runs like this:
(§1)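 Dounce homogenisation of K562 pellets in PBS pH 7.4 with 1 mM MgCl2 produced a crude extract, used at 1 mg/mL protein. Exposure to 10 μM compound lasted 30 min, and aliquots were then heated for 3 min across 48°C-58°C, pooled and brought to 0.5% NP-40 at 4°C. The supernatant after 21,000xg for 90 min was quantified by TMTpro 16plex LC-MS/MS with channel sums equalised. Duplicate values are given as log-two fold change in thermal stability relative to solvent controls.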

Compound in a further test: CN1CCc2c(c3ccccc3n2Cc2ccc(C(=O)NO)cc2)C1 [Tubastatin A]
An outline of the steps:
as §1

Compound in test [1]: CNC(=O)C1=CC=CC=C1NC2=NC(=NC=C2Cl)NC3=C(C=C(C=C3)N4CCOCC4)OC
An outline of the steps: as §1

Compound in the next test: CNC(=O)c1ccc(Nc2ncc(C(F)(F)F)c(NCc3nccnc3N(C)S(C)(=O)=O)n2)cc1 [defactinib]
In short, it runs like this: as §1

Compound in test [2]: CNc1nc(-c2ccc3c(N)n[nH]c3c2)cc(N2C[C@@H](C(=O)NC3CCCCC3)CC[C@H]2C)n1
An outline of the steps:
as §1

Compound in a further test: COC(=O)N[C@@H](C)CNc1nccc(-c2cn(C(C)C)nc2-c2cc(Cl)cc(NS(C)(=O)=O)c2F)n1 [encorafenib]
An outline of the steps: as §1

Compound in test [3]: COC(=O)[C@H](CCSC)NC(=O)C1=C(C=C(C=C1)NC[C@H](CS)N)C2=CC=CC=C2
In short, it runs like this: as §1

Compound in another test: COc1cc(Nc2ncc3c(n2)-c2ccc(Cl)cc2C(c2c(F)cccc2OC)=NC3)ccc1C(=O)O [alisertib]
In short, it runs like this:
as §1

Compound in test [4]: COc1cc2nc(-c3cc(F)ccc3O)nc(N[C@@H]3CNC[C@H]3C(C)(C)O)c2cc1OC
In short, it runs like this: as §1

Compound in another test: COc1cc2ncnc(Nc3ccc(F)c(Cl)c3)c2cc1OCCCN1CCOCC1 [gefitinib]
In short, it runs like this:
as §1

UniProt Q6PJW8, sequence (Q6PJW8 whole entry, looked up): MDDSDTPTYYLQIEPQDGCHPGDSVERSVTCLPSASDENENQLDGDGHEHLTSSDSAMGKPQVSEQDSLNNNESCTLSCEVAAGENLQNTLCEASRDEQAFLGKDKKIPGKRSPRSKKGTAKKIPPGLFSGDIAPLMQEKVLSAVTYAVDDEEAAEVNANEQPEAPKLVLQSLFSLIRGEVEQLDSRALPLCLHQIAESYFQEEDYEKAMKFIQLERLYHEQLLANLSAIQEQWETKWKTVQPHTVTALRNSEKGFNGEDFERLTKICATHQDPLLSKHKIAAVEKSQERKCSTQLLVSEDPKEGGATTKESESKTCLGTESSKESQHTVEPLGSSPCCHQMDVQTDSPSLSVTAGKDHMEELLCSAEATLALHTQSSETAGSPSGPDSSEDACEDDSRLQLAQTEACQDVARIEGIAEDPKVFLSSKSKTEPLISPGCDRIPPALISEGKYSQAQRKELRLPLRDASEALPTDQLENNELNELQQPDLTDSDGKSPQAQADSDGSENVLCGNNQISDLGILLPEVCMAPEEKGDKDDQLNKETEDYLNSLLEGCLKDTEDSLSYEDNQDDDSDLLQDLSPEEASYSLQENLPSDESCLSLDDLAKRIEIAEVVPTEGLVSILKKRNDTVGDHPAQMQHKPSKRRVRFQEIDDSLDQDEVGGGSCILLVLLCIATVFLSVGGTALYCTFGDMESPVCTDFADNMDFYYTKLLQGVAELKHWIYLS
UniProt Q9H4E7, sequence (Q9H4E7 whole entry, looked up): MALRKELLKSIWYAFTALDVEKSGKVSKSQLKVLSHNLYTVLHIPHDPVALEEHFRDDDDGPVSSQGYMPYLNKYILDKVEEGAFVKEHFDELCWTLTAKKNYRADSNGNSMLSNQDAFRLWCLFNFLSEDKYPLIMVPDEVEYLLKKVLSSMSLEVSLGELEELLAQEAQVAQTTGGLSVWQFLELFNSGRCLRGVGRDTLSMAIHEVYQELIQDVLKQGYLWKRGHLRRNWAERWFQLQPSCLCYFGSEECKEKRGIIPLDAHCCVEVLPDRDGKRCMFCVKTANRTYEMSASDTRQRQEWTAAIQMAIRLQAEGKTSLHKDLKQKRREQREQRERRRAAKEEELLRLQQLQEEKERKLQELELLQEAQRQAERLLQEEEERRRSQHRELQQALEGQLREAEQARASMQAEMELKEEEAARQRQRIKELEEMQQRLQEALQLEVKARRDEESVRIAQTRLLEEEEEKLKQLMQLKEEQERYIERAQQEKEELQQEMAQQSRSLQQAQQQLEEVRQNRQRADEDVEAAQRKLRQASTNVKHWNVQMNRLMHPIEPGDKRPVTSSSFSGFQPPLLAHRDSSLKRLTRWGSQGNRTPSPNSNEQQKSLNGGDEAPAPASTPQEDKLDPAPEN
UniProt Q8NF50, sequence (Q8NF50 whole entry, looked up): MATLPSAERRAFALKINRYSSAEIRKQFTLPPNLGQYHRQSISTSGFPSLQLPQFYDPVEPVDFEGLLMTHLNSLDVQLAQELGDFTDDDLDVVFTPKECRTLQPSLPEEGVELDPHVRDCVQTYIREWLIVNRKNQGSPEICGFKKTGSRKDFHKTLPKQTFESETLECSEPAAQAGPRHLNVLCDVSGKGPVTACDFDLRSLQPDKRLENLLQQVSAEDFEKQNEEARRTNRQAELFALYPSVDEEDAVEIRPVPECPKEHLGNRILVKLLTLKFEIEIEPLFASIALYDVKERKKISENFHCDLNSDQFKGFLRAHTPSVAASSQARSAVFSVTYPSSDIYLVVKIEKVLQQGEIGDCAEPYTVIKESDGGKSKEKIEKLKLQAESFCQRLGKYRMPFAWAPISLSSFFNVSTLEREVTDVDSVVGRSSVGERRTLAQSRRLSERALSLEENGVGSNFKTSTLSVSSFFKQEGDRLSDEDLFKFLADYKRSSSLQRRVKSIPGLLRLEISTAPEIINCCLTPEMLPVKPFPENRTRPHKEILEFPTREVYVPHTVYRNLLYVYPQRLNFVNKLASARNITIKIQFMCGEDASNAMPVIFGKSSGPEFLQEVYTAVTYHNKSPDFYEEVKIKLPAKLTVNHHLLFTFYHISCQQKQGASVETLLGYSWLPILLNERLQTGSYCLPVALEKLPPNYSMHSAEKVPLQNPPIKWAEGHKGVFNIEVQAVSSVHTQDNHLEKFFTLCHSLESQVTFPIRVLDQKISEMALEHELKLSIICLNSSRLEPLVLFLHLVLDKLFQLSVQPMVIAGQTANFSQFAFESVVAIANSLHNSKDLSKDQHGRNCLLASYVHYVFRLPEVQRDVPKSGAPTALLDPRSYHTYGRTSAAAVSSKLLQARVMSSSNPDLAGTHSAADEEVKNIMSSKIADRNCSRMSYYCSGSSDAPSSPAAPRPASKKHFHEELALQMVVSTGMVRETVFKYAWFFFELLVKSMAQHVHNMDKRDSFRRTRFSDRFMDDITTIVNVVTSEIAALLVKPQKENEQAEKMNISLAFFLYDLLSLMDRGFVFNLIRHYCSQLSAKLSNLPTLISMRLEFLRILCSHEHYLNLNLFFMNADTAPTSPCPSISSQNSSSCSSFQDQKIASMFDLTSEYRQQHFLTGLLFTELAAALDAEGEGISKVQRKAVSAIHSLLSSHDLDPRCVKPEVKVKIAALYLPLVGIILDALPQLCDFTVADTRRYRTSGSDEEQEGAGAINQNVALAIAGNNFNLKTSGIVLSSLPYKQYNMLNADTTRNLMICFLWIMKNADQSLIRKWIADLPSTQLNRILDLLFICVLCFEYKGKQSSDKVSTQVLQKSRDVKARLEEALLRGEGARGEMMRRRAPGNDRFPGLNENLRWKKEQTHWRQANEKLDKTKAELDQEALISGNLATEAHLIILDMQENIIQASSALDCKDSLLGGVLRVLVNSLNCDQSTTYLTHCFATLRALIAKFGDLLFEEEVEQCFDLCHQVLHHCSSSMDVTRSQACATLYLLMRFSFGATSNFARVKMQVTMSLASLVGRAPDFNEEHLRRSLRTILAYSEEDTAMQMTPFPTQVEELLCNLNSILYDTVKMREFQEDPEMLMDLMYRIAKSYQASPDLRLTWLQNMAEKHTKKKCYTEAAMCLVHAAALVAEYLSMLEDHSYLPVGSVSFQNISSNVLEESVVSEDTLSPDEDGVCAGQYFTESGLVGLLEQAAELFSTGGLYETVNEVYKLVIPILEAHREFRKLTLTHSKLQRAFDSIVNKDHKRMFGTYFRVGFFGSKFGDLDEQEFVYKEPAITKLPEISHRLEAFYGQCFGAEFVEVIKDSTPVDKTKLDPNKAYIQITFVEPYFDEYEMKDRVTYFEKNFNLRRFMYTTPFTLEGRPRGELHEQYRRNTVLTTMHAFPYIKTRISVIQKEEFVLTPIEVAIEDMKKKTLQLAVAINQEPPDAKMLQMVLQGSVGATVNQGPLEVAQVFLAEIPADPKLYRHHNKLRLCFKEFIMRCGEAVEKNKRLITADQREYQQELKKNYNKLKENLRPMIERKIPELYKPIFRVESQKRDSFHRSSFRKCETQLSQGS
UniProt P67870, sequence (P67870 whole entry, looked up): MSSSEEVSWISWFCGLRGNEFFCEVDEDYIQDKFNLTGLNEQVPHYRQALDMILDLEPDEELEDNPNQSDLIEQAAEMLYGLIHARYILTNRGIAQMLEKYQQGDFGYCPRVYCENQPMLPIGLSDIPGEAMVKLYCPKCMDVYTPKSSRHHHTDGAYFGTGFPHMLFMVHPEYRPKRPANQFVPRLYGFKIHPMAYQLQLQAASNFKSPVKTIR
UniProt Q8TDD1, sequence (Q8TDD1 whole entry, looked up): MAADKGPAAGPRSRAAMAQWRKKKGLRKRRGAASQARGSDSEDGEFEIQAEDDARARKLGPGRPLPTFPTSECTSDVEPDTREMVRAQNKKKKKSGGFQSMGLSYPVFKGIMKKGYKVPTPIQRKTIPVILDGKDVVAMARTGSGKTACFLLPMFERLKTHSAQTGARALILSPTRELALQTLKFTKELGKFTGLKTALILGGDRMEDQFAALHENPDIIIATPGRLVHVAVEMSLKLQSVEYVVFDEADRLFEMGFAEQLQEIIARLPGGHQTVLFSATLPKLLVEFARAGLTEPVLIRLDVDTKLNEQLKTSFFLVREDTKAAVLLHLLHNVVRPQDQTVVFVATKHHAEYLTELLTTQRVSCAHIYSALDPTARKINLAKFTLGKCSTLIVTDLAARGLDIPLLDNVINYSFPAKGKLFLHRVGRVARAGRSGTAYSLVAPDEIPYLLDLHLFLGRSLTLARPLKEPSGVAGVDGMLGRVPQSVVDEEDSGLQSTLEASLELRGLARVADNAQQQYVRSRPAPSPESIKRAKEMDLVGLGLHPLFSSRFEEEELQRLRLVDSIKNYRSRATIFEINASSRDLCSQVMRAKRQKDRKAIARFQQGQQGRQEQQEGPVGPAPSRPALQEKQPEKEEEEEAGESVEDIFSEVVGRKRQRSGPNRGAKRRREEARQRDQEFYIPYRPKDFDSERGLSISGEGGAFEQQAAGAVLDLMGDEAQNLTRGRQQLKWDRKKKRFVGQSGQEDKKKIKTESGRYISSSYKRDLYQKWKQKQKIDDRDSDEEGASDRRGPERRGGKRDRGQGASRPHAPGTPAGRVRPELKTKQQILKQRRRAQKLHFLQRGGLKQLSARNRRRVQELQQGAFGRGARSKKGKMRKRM
UniProt P29373, sequence (P29373 whole entry, looked up): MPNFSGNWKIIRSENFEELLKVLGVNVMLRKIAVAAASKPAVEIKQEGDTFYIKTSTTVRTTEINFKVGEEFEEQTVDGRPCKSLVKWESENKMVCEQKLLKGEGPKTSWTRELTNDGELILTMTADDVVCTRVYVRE
UniProt P00374, sequence (P00374 whole entry, looked up): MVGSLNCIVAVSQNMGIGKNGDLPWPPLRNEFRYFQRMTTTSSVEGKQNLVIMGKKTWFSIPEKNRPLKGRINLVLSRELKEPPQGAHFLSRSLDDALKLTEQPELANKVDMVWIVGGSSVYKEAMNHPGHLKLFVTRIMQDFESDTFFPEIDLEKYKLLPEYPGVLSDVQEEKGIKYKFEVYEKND
UniProt P99999, sequence (P99999 whole entry, looked up): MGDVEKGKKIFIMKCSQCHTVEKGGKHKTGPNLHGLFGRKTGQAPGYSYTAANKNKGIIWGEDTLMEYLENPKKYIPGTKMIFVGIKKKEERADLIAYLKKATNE

Turning to DHFR (UniProt P00374), the log2 fold change was 0.03 in the test with alvocidib; -0.111 with Tubastatin A; -0.001 in test [1]; 0.039 in the test with defactinib; -0.023 in test [2]; 0.01 in the test with encorafenib. In addition, the log2 fold change in test [3] is 0.141; with alisertib, 0.017; in test [4] it was -0.192; in the test with gefitinib, 0.028.
Regarding DDA1 (UniProt Q9BW61), the log2 fold change was 0.024 with alvocidib; -0.002 with Tubastatin A; 0.015 in [1]; -0.004 with defactinib; 0.031 in test [2]; 0.013 in the test with encorafenib. In addition, the log2 fold change in test [3] was 0.021; with alisertib, -0.024; in test [4] it was -0.003; in the test with gefitinib, -0.034.
With DOCK8 (UniProt Q8NF50), the log2 fold change is 0.019 with alvocidib; -0.098 with Tubastatin A; 0.007 in test [1]; 0.001 with defactinib; -0.073 in test [2]; 0.003 in the test with encorafenib. In addition, the log2 fold change in test [3] was 0.05; in the test with alisertib, -0.01; in [4], 0.014; with gefitinib, 0.005.
Turning to DDX39A (UniProt O00148), the log2 fold change in the test with alvocidib is -0.017; in the test with Tubastatin A, -0.171; in test [1], -0.006; in the test with defactinib, 0.003; in test [2], -0.025; in the test with encorafenib, 0.001. The log2 fold change is 0.163 in test [3], -0.026 with alisertib, 0.004 in test [4] and 0.009 with gefitinib.
As to CSNK2B (UniProt P67870), the log2 fold change was -0.005 with alvocidib; -0.012 with Tubastatin A; 0.324 (active) in [1]; 0.025 with defactinib; 0.053 in test [2]; -0.026 with encorafenib. The log2 fold change was -0.006 in test [3], -0.054 with alisertib, 0.052 in test [4] and -0.022 with gefitinib.
As for DHRS1 (UniProt Q96LJ7), the log2 fold change is -0.057 with alvocidib; 0.02 in the test with Tubastatin A; 0.188 in test [1]; -0.238 with defactinib; -0.012 in test [2]; 0.164 with encorafenib. For the same target, the log2 fold change in [3] is -0.102; in the test with alisertib it was 0.059; in test [4], 0.028; with gefitinib it was -0.075.
As to DCUN1D4 isoform 3 (UniProt Q92564), the log2 fold change with alvocidib was -0.276; with Tubastatin A, 0.081; in [1], 0.003; in the test with defactinib, 0.014; in [2], 0.035; with encorafenib, 0.034. Besides, the log2 fold change was 0.131 in test [3], 0.055 in the test with alisertib, -0.043 in test [4] and -0.049 with gefitinib.
As for CSNK1G3 (UniProt Q9Y6M4), the log2 fold change was 0.032 in the test with alvocidib; 0.064 in the test with Tubastatin A; 0.014 in test [1]; 0.069 with defactinib; 0.03 in test [2]; 0.018 with encorafenib. The log2 fold change in [3] is -0.033; with alisertib it was -0.005; in test [4] it was 0.459 (active); with gefitinib, -0.005.
Turning to CYCS (UniProt P99999), the log2 fold change with alvocidib is -0.003; with Tubastatin A it was 0.027; in [1] it was 0.009; in the test with defactinib, 0.04; in [2], 0.018; with encorafenib, -0.004. For the same target, the log2 fold change in [3] is -0.04; with alisertib, -0.019; in test [4], -0.002; in the test with gefitinib it was 0.003.
As to DDX54 isoform 2 (UniProt Q8TDD1), the log2 fold change was -0.037 with alvocidib; -0.047 with Tubastatin A; 0.017 in [1]; -0.05 with defactinib; -0.03 in [2]; 0.084 in the test with encorafenib. The log2 fold change was 0.025 in test [3], 0.023 with alisertib, 0.006 in test [4] and -0.089 with gefitinib.
Regarding CYP51A1 (UniProt Q16850), the log2 fold change is -0.017 with alvocidib; 0.007 with Tubastatin A; 0.005 in test [1]; -0.001 in the test with defactinib; 0.023 in test [2]; -0.019 in the test with encorafenib. Also, the log2 fold change in [3] is 0.09; with alisertib, 0.019; in test [4], 0.053; with gefitinib, 0.
On to CNDP2 (UniProt Q96KP4), for which the log2 fold change was -0.11 with alvocidib; 0.039 with Tubastatin A; 0.003 in [1]; 0.005 with defactinib; 0.1 in test [2]; -0.02 with encorafenib. Further, the log2 fold change in test [3] was 0.002; with alisertib, -0.031; in test [4], 0.047; with gefitinib, 0.013.
Consider CNST (UniProt Q6PJW8), for which the log2 fold change in the test with alvocidib is 0; with Tubastatin A, -0.055; in test [1], 0.043; with defactinib it was 0.041; in test [2] it was -0.027; with encorafenib, 0.03. Moreover, the log2 fold change in test [3] was -0.096; with alisertib, -0.031; in [4], 0.024; with gefitinib, 0.002.
With DEF6 (UniProt Q9H4E7), the log2 fold change in the test with alvocidib is -0.036; with Tubastatin A, -0.154; in test [1], 0.027; in the test with defactinib, -0.07; in test [2], 0.039; in the test with encorafenib, 0.019. Besides, the log2 fold change in test [3] was -0.002; with alisertib it was 0.097; in [4], 0.013; with gefitinib, -0.01.
For the target CRABP2 (UniProt P29373), the log2 fold change was -0.025 in the test with alvocidib; -0.116 in the test with Tubastatin A; -0.04 in test [1]; -0.015 with defactinib; 0.006 in test [2]; -0.209 with encorafenib. For the same target, the log2 fold change in test [3] is 0.082; in the test with alisertib, -0.109; in test [4], -0.018; in the test with gefitinib it was 0.01.
